# Data as given in PubChem BioAssay (NCATS).
# Where “and” joins values, the source holds several entries; their conditions need not be identical. Identical values can stand only once. Inconclusive results are not listed. More than one record can exist for a structure, and the calls need not agree. Calls of active or inactive are those of the source. Calls come from the whole dose curve. Numbered stars: 1 amine (or outer) side, 2 acyl side, 3 side chain; on linkers, the order of the positions; unused ones are H or OH. Bridge positions count the residues as written; N and C are the ends. Square brackets hold non-standard residues; d marks the D form. Peptide text beside a SMILES is read from it. I, II: the chains in the order shown. Actinocin(9to1) = Cc1c2oc3c(C)ccc(C(=O)[*:1])c3nc-2c(C(=O)[*:2])c(N)c1=O; NMeV = CN[C@H](C(=O)O)C(C)C; Sar = CNCC(=O)O
# Assays:
# [1] = Cytotoxicity counterscreen for inhibitors of SARS-CoV-2 cell entry (AID 1645845); conditions: cell viability (SARS-CoV-2 entry assay cells); series mostly up to 57.1 µM; note: nearly all actives have a fitted effect of over 50% in size; for activity change, negative = cytotoxicity: % is set by controls: 0 for no effect and ±100 for the full control effect
# In short: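 After a 15 min room-temperature ATPLite 1step step, luminescence reflected ATP remaining in HEK293-ACE2 cells exposed to compound for 1 h plus 48 h at 37 C, with percent activity set by cell and no-cell controls.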
# [2] = Primary qHTS to identify inhibitors of SARS-CoV-2 cell entry (AID 1645846); conditions: SARS-CoV-2 pseudovirus cell entry assay, luminescence; activity change, negative = inhibition: at 57.1 µM (top of the series) unless noted; series mostly up to 57.1 µM; note: nearly all actives have a fitted effect of over 45% in size; note: potency is the fitted concentration of half-maximal effect
# In short: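 Entry measured by luciferase signal 48 h after adding SARS-CoV-2-S pseudotyped MLV particles to HEK293-ACE2 cells preincubated 1 h with compounds. Normalisation: bald particles and spike particles.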
# [3] = VSVG counterscreen qHTS to identify inhibitors of SARS-CoV-2 cell entry (AID 1645847); conditions: VSV-G pseudotyped particle entry, luciferase; series mostly up to 57.2 µM; note: potency is the fitted concentration of half-maximal effect; nearly all actives have a fitted effect of over 65% in size
# In short: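 Luminescence read after 48 h infection at 37 C with VSV-G-pseudotyped MLV particles, following 1 h compound exposure of Expi293F cells stably expressing human ACE2; scaled between bald particle and VSV-G particle wells.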
SMILES,Potency [1],Potency [2],"activity change, negative = inhibition [2]","activity change, negative = cytotoxicity [1]",outcome [2],Potency [3]
COCCCOc1cc(C[C@@H](C[C@H](N)[C@@H](O)C[C@H](C(=O)NCC(C)(C)C(N)=O)C(C)C)C(C)C)ccc1OC,inactive,inactive,-3.02%,–,–,–
CCN(CCO)CCCC(C)Nc1ccnc2cc(Cl)ccc12 (centres undefined),–,–,-16.5% [at 5.25 µM],-4.65% [at 5.25 µM] (inactive) and -23.5% [at 5.25 µM] (inactive),inactive [at 5.25 µM],–
CC(=O)Oc1ccccc1C(=O)Nc1ncc([N+](=O)[O-])s1,inactive,5.62 µM (active) and inactive,–,–,–,1080 nM (active)
CC(=O)Oc1cc2c(s1)CCN(C(C(=O)C1CC1)c1ccccc1F)C2 (centres undefined),inactive,inactive,-16.4%,–,–,–
CCC1=C[C@@H]2CN(C1)Cc1c([nH]c3ccccc13)[C@@](C(=O)OC)(c1cc3c(cc1OC)N(C)[C@H]1[C@@](O)(C(=O)OC)[C@H](OC(C)=O)[C@]4(CC)C=CCN5CC[C@]31[C@@H]54)C2,inactive,2.82 µM (active),-90.3%,–,–,1670 nM (active)
"Cc1c2oc3c(C)ccc(C(=O)N[C@@H]4C(=O)N[C@H](C(C)C)C(=O)N5CCC[C@H]5C(=O)N(C)CC(=O)N(C)[C@@H](C(C)C)C(=O)O[C@@H]4C)c3nc-2c(C(=O)N[C@@H]2C(=O)N[C@H](C(C)C)C(=O)N3CCC[C@H]3C(=O)N(C)CC(=O)N(C)[C@@H](C(C)C)C(=O)O[C@@H]2C)c(N)c1=O (I: T[dV]P[Sar][NMeV] / II: T[dV]P[Sar][NMeV]; ester I:1-I:C, II:1-II:C; linker I:N-II:N via Actinocin(9to1))",inactive,–,-94.7%,–,–,42.9 nM (active)
